{"source": "the supplement of paper PMC13380429", "test_system": "Vero E6 infected with SARS-CoV-2", "assay": "inhibition of SARS-CoV-2 cytopathic effect; higher = more antiviral protection, active = above 15", "conditions": "48 h", "note": "A number with no mark means an inactive call."}
{"smiles": "Cc1ccccc1NC(=N)Nc1ccccc1C", "note": "[ditolylguanidine]", "values": [{"measurement": "inhibition of SARS-CoV-2 cytopathic effect", "setting": "1 nM", "result": 1.39, "unit": "%"}, {"measurement": "inhibition of SARS-CoV-2 cytopathic effect", "setting": "8.33 nM", "result": 1.77, "unit": "%"}, {"measurement": "inhibition of SARS-CoV-2 cytopathic effect", "setting": "100 nM", "result": -1.06, "unit": "%"}, {"measurement": "inhibition of SARS-CoV-2 cytopathic effect", "setting": "833.33 nM", "result": -2.29, "unit": "%"}, {"measurement": "inhibition of SARS-CoV-2 cytopathic effect", "setting": "10000 nM", "result": -0.63, "unit": "%"}]}
{"smiles": "CCOC(=O)c1cncn1[C@H](C)c1ccccc1", "note": "[etomidate]", "values": [{"measurement": "inhibition of SARS-CoV-2 cytopathic effect", "setting": "1 nM", "result": 0.18, "unit": "%"}, {"measurement": "inhibition of SARS-CoV-2 cytopathic effect", "setting": "8.33 nM", "result": -0.71, "unit": "%"}, {"measurement": "inhibition of SARS-CoV-2 cytopathic effect", "setting": "100 nM", "result": -2.47, "unit": "%"}, {"measurement": "inhibition of SARS-CoV-2 cytopathic effect", "setting": "833.33 nM", "result": 1.97, "unit": "%"}, {"measurement": "inhibition of SARS-CoV-2 cytopathic effect", "setting": "10000 nM", "result": 0.06, "unit": "%"}]}
{"smiles": "COC(=O)C[C@](O)(CCC(C)(C)O)C(=O)O[C@@H]1C(OC)=C[C@]23CCCN2CCc2cc4c(cc2[C@H]13)OCO4", "note": "[harringtonine]", "values": [{"measurement": "inhibition of SARS-CoV-2 cytopathic effect", "setting": "1 nM", "result": 1.51, "unit": "%"}, {"measurement": "inhibition of SARS-CoV-2 cytopathic effect", "setting": "8.33 nM", "result": 0.45, "unit": "%"}, {"measurement": "inhibition of SARS-CoV-2 cytopathic effect", "setting": "100 nM", "result": -10.7, "unit": "%"}, {"measurement": "inhibition of SARS-CoV-2 cytopathic effect", "setting": "833.33 nM", "result": "19.9% (active)"}, {"measurement": "inhibition of SARS-CoV-2 cytopathic effect", "setting": "10000 nM", "result": -9.74, "unit": "%"}]}
{"smiles": "CCN(CC)CCOC(=O)C(c1ccccc1)C1CCCCC1", "note": "(stereo not given) [drofenine]", "values": [{"measurement": "inhibition of SARS-CoV-2 cytopathic effect", "setting": "1 nM", "result": -1.59, "unit": "%"}, {"measurement": "inhibition of SARS-CoV-2 cytopathic effect", "setting": "8.33 nM", "result": 1.9, "unit": "%"}, {"measurement": "inhibition of SARS-CoV-2 cytopathic effect", "setting": "100 nM", "result": -1.61, "unit": "%"}, {"measurement": "inhibition of SARS-CoV-2 cytopathic effect", "setting": "833.33 nM", "result": -1.42, "unit": "%"}, {"measurement": "inhibition of SARS-CoV-2 cytopathic effect", "setting": "10000 nM", "result": 1.22, "unit": "%"}]}
{"smiles": "CC1(C)C(=O)N(CCN2CCC(C(=O)c3ccc(F)cc3)CC2)c2ccccc21", "values": [{"measurement": "inhibition of SARS-CoV-2 cytopathic effect", "setting": "1 nM", "result": -2.5, "unit": "%"}, {"measurement": "inhibition of SARS-CoV-2 cytopathic effect", "setting": "8.33 nM", "result": 0.34, "unit": "%"}, {"measurement": "inhibition of SARS-CoV-2 cytopathic effect", "setting": "100 nM", "result": -1.18, "unit": "%"}, {"measurement": "inhibition of SARS-CoV-2 cytopathic effect", "setting": "833.33 nM", "result": -0.38, "unit": "%"}, {"measurement": "inhibition of SARS-CoV-2 cytopathic effect", "setting": "10000 nM", "result": 0.46, "unit": "%"}]}
{"smiles": "C[N+](C)(C)[C@@H](Cc1c[nH]c(=S)[nH]1)C(=O)O", "note": "[L-ergothioneine]", "values": [{"measurement": "inhibition of SARS-CoV-2 cytopathic effect", "setting": "1 nM", "result": 1.26, "unit": "%"}, {"measurement": "inhibition of SARS-CoV-2 cytopathic effect", "setting": "8.33 nM", "result": -1.22, "unit": "%"}, {"measurement": "inhibition of SARS-CoV-2 cytopathic effect", "setting": "100 nM", "result": 2.33, "unit": "%"}, {"measurement": "inhibition of SARS-CoV-2 cytopathic effect", "setting": "833.33 nM", "result": 2.82, "unit": "%"}, {"measurement": "inhibition of SARS-CoV-2 cytopathic effect", "setting": "10000 nM", "result": 0.9, "unit": "%"}]}
{"smiles": "COc1cc(/C=C2\\CCC/C(=C\\c3ccc(O)c(OC)c3)C2=O)ccc1O", "note": "[cyclovalone]", "values": [{"measurement": "inhibition of SARS-CoV-2 cytopathic effect", "setting": "1 nM", "result": -0.89, "unit": "%"}, {"measurement": "inhibition of SARS-CoV-2 cytopathic effect", "setting": "8.33 nM", "result": 0.77, "unit": "%"}, {"measurement": "inhibition of SARS-CoV-2 cytopathic effect", "setting": "100 nM", "result": 2.28, "unit": "%"}, {"measurement": "inhibition of SARS-CoV-2 cytopathic effect", "setting": "833.33 nM", "result": 6.64, "unit": "%"}, {"measurement": "inhibition of SARS-CoV-2 cytopathic effect", "setting": "10000 nM", "result": "29.5% (active)"}]}
